Here are results for 31 molecules from PubChem BioAssay (EPA / NIEHS).

Inconclusive results are not listed. Calls of active or inactive are those of the source. The calls were made as follows, unless noted: active = hit-call score of the fitted dose curve at least 0.9, where 1 is the maximum; inactive = score below 0.9.

Assay [1] can be described thus: ATG_TAL_CIS: Attagene CIS-FACTORIAL HepG2 Assay for human TAL Basal Promoter (AID 2282966).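 Also: background control endpoint measuring basal TAL promoter reporter mRNA not a specific factor.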 As to conditions: HepG2 Attagene cis-factorial TAL promoter reporter; actives raise or lower the signal. In outline:
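After 24 hours of chemical exposure, transfected HepG2 cells yielded RNA that was converted to 6-FAM-labelled, HpaI-digested reporter fragments for capillary electrophoresis. Values derive from bidirectional fitting against DMSO controls.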

Assay [2] can be described thus: ATG_TGFb_CIS: Attagene CIS-FACTORIAL HepG2 Assay for human Transforming Growth Factor (TGF) (AID 2282967). As to conditions: HepG2 Attagene CIS TGFb reporter, mRNA transcription; actives raise or lower the signal. In outline:
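Cells were dosed for 24 hours, after which total RNA was reverse-transcribed and reporter sequences amplified, labeled and sized by capillary electrophoresis. Activity was fitted in both directions against DMSO.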

Assay [3] in a line: ATG_VDRE_CIS: Attagene CIS-FACTORIAL HepG2 Assay for human Vitamin D Receptor Element (VDRE) (AID 2282968). As to conditions: HepG2 VDRE cis-reporter transcription, actives raise or lower the signal. In outline:
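Transient MRTU transfection of HepG2, 24 h compound exposure. Readout: reporter transcripts via RT-PCR and capillary electrophoresis, fluorescence. Bidirectional fit vs DMSO.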

The target in assay [4] is X-box-binding protein 1 (Homo sapiens) (UniProt P17861). In words: ATG_Xbp1_CIS: Attagene CIS-FACTORIAL HepG2 Assay for human X-box Binding Protein 1 (XBP1) (AID 2282972). As to conditions: HepG2 XBP1 cis-element reporter, Attagene multiplex; actives raise or lower the signal. In outline:
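Reporter transcripts were quantified by RT-PCR with fluorescent primer extension and capillary electrophoresis after 24 h chemical exposure. Cells: transiently transfected HepG2 carrying cis-regulated reporter constructs; data fitted bidirectionally relative to DMSO.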

The nature of assay [5]: ATG_M_19_TRANS: Attagene TRANS-FACTORIAL HepG2 Assay for M19 Transcription Factor (Internal Marker) (AID 2282974; active = hit-call score of the fitted dose curve at least 0.9, where 1 is the maximum). As to conditions: HepG2 Attagene TRANS-FACTORIAL M19 internal marker reporter. In outline:
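Reporter mRNA induction was measured in transfected HepG2 cells 24 h after dosing. Endpoint fitted upward relative to DMSO and serves as a background control within the multiplexed TRANS panel.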

Assay [6] in a line: ATG_GAL4_TRANS: Attagene TRANS-FACTORIAL HepG2 Assay for GAL4 (Internal Marker) (AID 2282976; active = hit-call score of the fitted dose curve at least 0.9, where 1 is the maximum). As to conditions: HepG2 Attagene TRANS GAL4 internal marker reporter. In outline: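 First, HepG2 cells were transfected with reporter units under GAL4-UAS control. Next, they were treated with chemical for 24 h. Finally, RNA was reverse-transcribed, PCR-amplified, FAM-labelled and resolved by capillary electrophoresis, with induction scored against DMSO.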

For assay [7], the target named is Steroid hormone receptor ERR1 (Homo sapiens) (UniProt P11474). The assay can be described thus: ATG_ERRa_TRANS: Attagene TRANS-FACTORIAL HepG2 Assay for human Estrogen-Related Receptor alpha (ERRa) (AID 2282971; active = hit-call score of the fitted dose curve at least 0.9, where 1 is the maximum). As to conditions: HepG2 Attagene TRANS reporter, ERRa transactivation. In outline: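 Reporter transcript induction was quantified by RT-PCR and capillary electrophoresis of FAM-labelled, HpaI-cut products after 24 h treatment of HepG2 cells carrying transiently transfected GAL4-UAS reporter units and an exogenous ERRa-Gal4 fusion; activity scored as increase over DMSO.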

In assay [8] the target is Estrogen-related receptor gamma (Homo sapiens) (UniProt P62508). In words: ATG_ERRg_TRANS: Attagene TRANS-FACTORIAL HepG2 Assay for human Estrogen-Related Receptor gamma (ERRg) (AID 2282977; active = hit-call score of the fitted dose curve at least 0.9, where 1 is the maximum;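 also: hits increase reporter signal over DMSO so potencies reflect activators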). As to conditions: HepG2 Attagene TRANS reporter, ERRg transactivation. In outline:
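Readout: fluorescent reporter-mRNA fragments resolved by capillary electrophoresis after RT-PCR and HpaI cut. Cells: transiently transfected HepG2 carrying GAL4-UAS reporters driven by exogenous NR-Gal4 chimeras, dosed 24 h. Activity fitted upward relative to DMSO baseline.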

Chain of X-box-binding protein 1 (Homo sapiens) (P17861 whole entry, looked up): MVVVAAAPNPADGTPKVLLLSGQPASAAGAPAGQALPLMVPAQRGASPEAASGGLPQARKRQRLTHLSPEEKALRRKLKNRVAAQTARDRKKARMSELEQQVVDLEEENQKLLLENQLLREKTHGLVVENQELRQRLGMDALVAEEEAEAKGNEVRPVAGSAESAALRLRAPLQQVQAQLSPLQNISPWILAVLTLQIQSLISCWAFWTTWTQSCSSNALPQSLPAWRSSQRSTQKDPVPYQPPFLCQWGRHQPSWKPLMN
Chain of Steroid hormone receptor ERR1 (Homo sapiens) (P11474 whole entry, looked up, the tested form may be a part): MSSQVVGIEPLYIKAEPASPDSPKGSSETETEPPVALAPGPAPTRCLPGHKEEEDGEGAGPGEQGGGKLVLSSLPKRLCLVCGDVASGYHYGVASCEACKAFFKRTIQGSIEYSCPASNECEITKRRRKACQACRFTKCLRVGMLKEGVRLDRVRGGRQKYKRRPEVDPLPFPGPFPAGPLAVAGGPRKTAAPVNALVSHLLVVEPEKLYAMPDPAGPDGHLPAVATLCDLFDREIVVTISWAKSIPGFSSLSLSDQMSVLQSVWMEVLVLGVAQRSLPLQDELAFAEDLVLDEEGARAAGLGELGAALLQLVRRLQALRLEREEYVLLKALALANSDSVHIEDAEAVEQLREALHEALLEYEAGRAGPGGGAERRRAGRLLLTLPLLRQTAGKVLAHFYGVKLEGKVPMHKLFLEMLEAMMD
Chain of Estrogen-related receptor gamma (Homo sapiens) (P62508 whole entry, looked up, the tested form may be a part): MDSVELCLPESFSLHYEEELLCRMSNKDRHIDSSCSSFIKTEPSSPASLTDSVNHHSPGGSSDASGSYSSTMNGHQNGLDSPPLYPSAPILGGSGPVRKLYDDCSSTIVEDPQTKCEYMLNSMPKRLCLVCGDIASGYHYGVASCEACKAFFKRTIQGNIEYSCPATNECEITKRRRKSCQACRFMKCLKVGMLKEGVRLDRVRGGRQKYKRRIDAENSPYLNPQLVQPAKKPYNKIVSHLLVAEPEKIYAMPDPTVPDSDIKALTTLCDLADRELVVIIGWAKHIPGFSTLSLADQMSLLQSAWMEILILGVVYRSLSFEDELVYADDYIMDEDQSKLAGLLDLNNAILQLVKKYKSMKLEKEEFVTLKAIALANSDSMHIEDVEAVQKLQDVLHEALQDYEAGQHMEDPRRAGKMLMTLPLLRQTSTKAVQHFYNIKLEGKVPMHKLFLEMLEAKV

On to `CCCCCC(CO)CCC` (stereo not drawn), for which the call in assay [1], in assay [2], in assay [3], in assay [4] and in assay [5] was inactive.

Take `CC(=O)C(C)=O`: the molecule was called inactive in assay [1], in assay [2], in assay [3] and in assay [4].

Regarding `CCC(C)(O)CCC=C(C)C` (stereo not drawn), the molecule was called inactive in assay [1], in assay [2], in assay [3], in assay [4] and in assay [5].

Consider `Nc1nc2ccc([N+](=O)[O-])cc2s1`, for which the molecule was classed as inactive in assay [1], in assay [2], in assay [3], in assay [4] and in assay [5].

For the molecule `C=CC(=O)NCOCC(C)C`, the outcome in assay [1], in assay [2], in assay [4] and in assay [5] was inactive. For the same molecule, the half-maximal activity concentration (AC50) (as a rule, the concentration at which the activity in the assay is half-maximal) in assay [3] was 34.3 µM (active).

As for `NCCCN1CCOCC1`, the call in assay [1], in assay [2], in assay [3] and in assay [4] was inactive.

`COc1ccc(O)cc1`: the outcome in assay [1], in assay [2], in assay [3], in assay [4], in assay [5] and in assay [6] was inactive.

With `O=C1C(c2[nH]c3ccc(S(=O)(=O)O)cc3c2O)=Nc2ccc(S(=O)(=O)O)cc21`, the outcome in assay [1], in assay [2], in assay [3], in assay [7], in assay [4] and in assay [6] was inactive.

For `O=C(O)CCCCC1CCSS1` (stereo not drawn), the molecule was classed as inactive in assay [1], in assay [2], in assay [3] and in assay [4].

For `c1cc(C(c2ccc(OCC3CO3)cc2)c2ccc(OCC3CO3)cc2)ccc1OCC1CO1` (stereo not drawn), the AC50 in assay [1] is 24.2 µM (active); in assay [2] it was 23.7 µM (active); in assay [3], 10 µM (active); in assay [4] it was 7.9 µM (active).

With `CC(C)(C#N)c1cc(Cn2cncn2)cc(C(C)(C)C#N)c1`, the molecule was called inactive in assay [1], in assay [2], in assay [3], in assay [7], in assay [4] and in assay [6].

On to `CCOc1ccccc1OCC`, for which the call in assay [1], in assay [2], in assay [3] and in assay [4] was inactive.

`C=CCOc1nc(OCC=C)nc(OCC=C)n1`: the call in assay [1], in assay [2], in assay [3], in assay [4] and in assay [5] was inactive.

Turning to `Cc1cccc(C)c1[N+](=O)[O-]`, the result in assay [1], in assay [2], in assay [3] and in assay [4] was inactive.

As for `C=CC(C)(C)O`, the call in assay [1], in assay [2], in assay [3], in assay [4], in assay [5] and in assay [6] was inactive.

For the molecule `CC(C#N)(CCC(=O)O)N=NC(C)(C#N)CCC(=O)O` (stereo not drawn), the molecule was classed as inactive in assay [1], in assay [2], in assay [3], in assay [7], in assay [4] and in assay [8].

For `FC1(F)C(F)(F)C(F)(F)C2(F)C(F)(C1(F)F)C(F)(F)C(F)(F)C1(F)C(F)(F)C(F)(F)C(F)(F)C(F)(F)C12F` (stereo not drawn), the outcome in assay [1], in assay [2], in assay [3] and in assay [4] was inactive.

As to `N#Cc1ccccc1`, the result in assay [1], in assay [2], in assay [3], in assay [7], in assay [4] and in assay [6] was inactive. Further, the call in assay [8] was inactive.

`O=C=NC1CCC(CC2CCC(N=C=O)CC2)CC1` (stereo not drawn): the half-maximal activity concentration (AC50) in assay [1] was 26.8 µM (active); in assay [2] it was 59.2 µM (active); in assay [3], 37.5 µM (active); in assay [4], 85.1 µM (active).

For the molecule `Clc1ccc(Cl)c(Cl)c1Cl`, the molecule was classed as inactive in assay [1], in assay [3], in assay [4], in assay [5] and in assay [6]. Further, the half-maximal activity concentration (AC50) in assay [2] was 19.8 µM (active).

For the molecule `O=C(O)Cc1cccc2ccccc12`, the result in assay [1], in assay [2], in assay [3], in assay [4] and in assay [5] was inactive.

With `CC(C)=CCCC(C)CC=O` (stereo not drawn), the call in assay [1], in assay [2], in assay [3], in assay [4] and in assay [5] was inactive.

`O=c1[nH]nnc2ccccc12`: the molecule was called inactive in assay [1], in assay [2], in assay [3], in assay [4] and in assay [5].

Turning to `C=C(C)C(=O)NCCCN(C)C`, the result in assay [1], in assay [2], in assay [3], in assay [4], in assay [5] and in assay [6] was inactive.

For the molecule `CCC(=O)OCc1ccccc1`, the result in assay [1], in assay [2], in assay [3], in assay [4] and in assay [5] was inactive.

On to `CC[Si](OC(C)=O)(OC(C)=O)OC(C)=O`, for which the result in assay [1], in assay [2] and in assay [4] was inactive. Besides, the AC50 in assay [3] is 33.8 µM (active).

For the molecule `CC(C)C1CCC(O)CC1` (stereo not drawn), the outcome in assay [1], in assay [2], in assay [3] and in assay [4] was inactive.

For `Cc1ccc(C(=O)c2cc(O)c(O)c([N+](=O)[O-])c2)cc1`, the molecule was classed as inactive in assay [1], in assay [2], in assay [3] and in assay [4].

For `C=C(C)C(=O)O`, the result in assay [1], in assay [2], in assay [3], in assay [4], in assay [5] and in assay [6] was inactive.

Regarding `O=c1cc(-c2ccccc2)oc2cc(O)cc(O)c12`, the molecule was called inactive in assay [1], in assay [2], in assay [3], in assay [4] and in assay [5].

For the molecule `COc1nc(C)nc(N)n1`, the molecule was called inactive in assay [1], in assay [2], in assay [3] and in assay [4].
